Assay results from the supplement of paper PMC11732987, “Enantioselective OTUD7B fragment discovery through chemoproteomics screening and high-throughput optimisation” (Communications Chemistry, 2025).
Values without a mark were called inactive.

Columns and labels:
Experiment in all cases: log2 ratio of Biotin-Ahx-Ub-VS probe labelling (fragment/DMSO); higher = less target engagement (more negative = stronger competition), active = hit call of the paper (q ≤ 0.05, log2 ratio ≤ -1)
Settings in all cases: compound concentration: 200 uM; treatment time: 3 h
OTUD6B = target: T1, OTUD6B (UniProt Q8N6M0)
T1 sequence (whole entry): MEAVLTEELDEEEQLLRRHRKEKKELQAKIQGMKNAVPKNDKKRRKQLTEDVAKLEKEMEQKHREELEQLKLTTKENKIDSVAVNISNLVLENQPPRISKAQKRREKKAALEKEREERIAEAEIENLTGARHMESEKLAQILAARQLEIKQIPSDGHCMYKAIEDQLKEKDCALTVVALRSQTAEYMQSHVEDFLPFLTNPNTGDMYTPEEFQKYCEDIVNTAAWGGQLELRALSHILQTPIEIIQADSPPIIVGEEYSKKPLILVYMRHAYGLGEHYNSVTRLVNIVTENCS
In short: (§1)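 HEK293T lysate in Tris/CHAPS/IGEPAL buffer with protease inhibitors (495 µg per sample) was given fragment at 200 µM or vehicle for 3 h, in triplicate. It then received Biotin-Ahx-Ub-VS at 0.5 µM final for 1 h. Labelled DUBs were NeutrAvidin-enriched, digested with LysC and trypsin, and run by diaPASEF LC-MS/MS. Values are average log2 fragment/vehicle ratios by unpaired t-test on global-median-normalised Spectronaut quantities of proteins with ≥2 unique peptides.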

OTUD7B = target: T2, OTUD7B (UniProt Q6GQQ9)
T2 sequence (whole entry): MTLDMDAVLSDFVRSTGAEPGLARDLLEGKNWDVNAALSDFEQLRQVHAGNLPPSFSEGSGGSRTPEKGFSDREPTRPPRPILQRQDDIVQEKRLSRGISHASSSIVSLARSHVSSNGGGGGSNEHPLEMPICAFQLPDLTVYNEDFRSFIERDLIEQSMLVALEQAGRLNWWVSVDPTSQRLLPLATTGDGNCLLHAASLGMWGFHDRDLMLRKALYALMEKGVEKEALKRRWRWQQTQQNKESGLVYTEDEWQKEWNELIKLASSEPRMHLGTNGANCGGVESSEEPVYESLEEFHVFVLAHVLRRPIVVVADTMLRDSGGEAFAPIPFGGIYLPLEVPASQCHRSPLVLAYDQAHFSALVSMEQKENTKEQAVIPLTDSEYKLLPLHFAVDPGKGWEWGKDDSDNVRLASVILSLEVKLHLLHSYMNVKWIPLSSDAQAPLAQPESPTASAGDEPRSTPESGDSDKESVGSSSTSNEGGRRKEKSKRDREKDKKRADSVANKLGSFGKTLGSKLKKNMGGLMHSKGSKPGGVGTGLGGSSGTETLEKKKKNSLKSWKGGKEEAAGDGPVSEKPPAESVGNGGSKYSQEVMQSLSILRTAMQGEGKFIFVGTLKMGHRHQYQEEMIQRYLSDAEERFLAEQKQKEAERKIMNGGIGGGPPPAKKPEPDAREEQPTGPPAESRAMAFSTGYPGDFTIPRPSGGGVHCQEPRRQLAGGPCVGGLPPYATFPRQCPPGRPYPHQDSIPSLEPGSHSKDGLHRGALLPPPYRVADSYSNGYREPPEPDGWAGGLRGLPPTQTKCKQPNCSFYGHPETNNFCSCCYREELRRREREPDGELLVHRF
In short: as §1

PRPF8 = PRPF8 (UniProt Q6P2Q9)
In short: as §1

PSMD7 = target: T3, PSMD7 (UniProt P51665)
T3 sequence (whole entry): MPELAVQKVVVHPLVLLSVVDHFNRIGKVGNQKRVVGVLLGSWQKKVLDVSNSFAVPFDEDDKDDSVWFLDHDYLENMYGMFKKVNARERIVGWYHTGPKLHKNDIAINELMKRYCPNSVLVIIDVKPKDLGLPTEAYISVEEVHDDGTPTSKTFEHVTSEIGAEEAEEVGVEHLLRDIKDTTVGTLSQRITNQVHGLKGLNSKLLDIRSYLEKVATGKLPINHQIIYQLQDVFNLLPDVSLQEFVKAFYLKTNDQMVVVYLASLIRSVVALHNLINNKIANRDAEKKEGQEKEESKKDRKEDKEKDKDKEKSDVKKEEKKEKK
In short: as §1

UCHL1 = UCHL1 (UniProt P09936)
Chain of UCHL1 (P09936 whole entry, looked up): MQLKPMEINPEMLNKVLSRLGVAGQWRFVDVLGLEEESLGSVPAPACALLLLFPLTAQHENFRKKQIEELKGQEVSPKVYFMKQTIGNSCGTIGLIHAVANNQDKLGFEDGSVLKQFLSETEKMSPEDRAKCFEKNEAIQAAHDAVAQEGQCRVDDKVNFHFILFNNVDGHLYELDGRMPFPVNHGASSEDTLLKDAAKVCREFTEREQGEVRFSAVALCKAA
In short: as §1

UCHL3 = target: T4, UCHL3 (UniProt P15374)
T4 sequence (whole entry): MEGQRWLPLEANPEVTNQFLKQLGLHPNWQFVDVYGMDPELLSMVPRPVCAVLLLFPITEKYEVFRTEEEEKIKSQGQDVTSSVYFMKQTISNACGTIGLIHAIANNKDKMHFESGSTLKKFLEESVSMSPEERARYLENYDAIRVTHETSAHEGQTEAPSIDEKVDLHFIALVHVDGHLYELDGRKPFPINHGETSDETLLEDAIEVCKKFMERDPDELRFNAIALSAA
In short: as §1

UCHL5 = target: T5, UCHL5 (UniProt Q9Y5K5)
T5 sequence (whole entry): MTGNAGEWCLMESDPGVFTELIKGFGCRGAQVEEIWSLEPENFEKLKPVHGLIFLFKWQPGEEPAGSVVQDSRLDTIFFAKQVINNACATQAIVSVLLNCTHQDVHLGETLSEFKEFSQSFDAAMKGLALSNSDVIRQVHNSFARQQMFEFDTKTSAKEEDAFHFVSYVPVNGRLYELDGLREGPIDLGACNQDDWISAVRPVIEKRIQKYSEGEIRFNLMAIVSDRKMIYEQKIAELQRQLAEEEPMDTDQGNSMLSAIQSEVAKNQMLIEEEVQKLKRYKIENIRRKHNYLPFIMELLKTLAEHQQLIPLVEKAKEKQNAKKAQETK
In short: as §1

USP10 = USP10 (UniProt Q14694)
Chain of USP10 (Q14694 whole entry): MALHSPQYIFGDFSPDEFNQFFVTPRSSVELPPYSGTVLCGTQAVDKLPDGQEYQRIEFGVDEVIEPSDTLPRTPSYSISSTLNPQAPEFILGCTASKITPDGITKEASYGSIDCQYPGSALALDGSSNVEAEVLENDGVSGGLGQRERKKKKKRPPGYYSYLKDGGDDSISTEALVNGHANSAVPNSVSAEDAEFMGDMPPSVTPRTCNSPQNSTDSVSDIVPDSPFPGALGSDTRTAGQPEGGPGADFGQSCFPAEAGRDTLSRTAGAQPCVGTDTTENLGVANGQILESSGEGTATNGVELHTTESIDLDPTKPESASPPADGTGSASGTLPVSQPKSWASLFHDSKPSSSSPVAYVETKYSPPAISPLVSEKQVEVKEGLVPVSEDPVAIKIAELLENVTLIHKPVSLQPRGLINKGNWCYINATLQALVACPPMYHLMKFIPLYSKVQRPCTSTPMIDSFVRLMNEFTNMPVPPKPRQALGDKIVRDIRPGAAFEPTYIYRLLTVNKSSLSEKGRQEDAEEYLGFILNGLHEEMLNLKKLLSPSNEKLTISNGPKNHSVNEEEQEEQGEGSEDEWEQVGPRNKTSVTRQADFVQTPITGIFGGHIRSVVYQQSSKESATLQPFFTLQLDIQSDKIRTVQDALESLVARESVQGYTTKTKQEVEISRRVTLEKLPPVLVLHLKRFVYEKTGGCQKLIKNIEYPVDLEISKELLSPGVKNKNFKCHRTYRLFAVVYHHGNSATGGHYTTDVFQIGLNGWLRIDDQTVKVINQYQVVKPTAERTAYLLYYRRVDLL
In short: as §1

USP15 = target: T6, USP15 (UniProt Q9Y4E8)
T6 sequence (whole entry): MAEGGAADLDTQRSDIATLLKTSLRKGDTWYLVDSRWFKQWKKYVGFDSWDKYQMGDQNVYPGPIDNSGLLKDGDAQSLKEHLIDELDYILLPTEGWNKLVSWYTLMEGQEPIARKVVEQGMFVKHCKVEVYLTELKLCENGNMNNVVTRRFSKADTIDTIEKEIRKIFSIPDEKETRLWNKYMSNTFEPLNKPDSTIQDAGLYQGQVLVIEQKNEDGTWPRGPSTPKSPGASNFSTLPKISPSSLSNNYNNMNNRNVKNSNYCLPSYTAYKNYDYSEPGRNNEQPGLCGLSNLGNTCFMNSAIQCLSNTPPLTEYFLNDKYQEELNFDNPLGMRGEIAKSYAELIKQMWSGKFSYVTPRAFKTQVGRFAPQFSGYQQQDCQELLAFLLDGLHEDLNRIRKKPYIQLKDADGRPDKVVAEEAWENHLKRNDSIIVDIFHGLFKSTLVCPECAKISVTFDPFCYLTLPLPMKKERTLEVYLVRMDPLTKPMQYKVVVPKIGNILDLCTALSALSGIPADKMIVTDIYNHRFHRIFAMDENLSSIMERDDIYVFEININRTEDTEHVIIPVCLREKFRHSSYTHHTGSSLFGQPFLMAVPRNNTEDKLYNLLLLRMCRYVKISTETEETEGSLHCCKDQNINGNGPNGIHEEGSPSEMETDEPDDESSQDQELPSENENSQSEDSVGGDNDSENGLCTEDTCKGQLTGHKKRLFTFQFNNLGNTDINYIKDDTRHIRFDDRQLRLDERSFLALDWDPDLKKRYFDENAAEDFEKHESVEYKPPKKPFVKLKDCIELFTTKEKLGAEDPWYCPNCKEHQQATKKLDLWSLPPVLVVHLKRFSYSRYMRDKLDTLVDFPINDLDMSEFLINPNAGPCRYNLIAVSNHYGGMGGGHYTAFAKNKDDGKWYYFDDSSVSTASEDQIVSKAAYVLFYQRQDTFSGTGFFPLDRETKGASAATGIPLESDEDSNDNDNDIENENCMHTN
In short: as §1

USP16 = USP16 (UniProt Q9Y5T5)
Chain of USP16 (Q9Y5T5 whole entry, looked up): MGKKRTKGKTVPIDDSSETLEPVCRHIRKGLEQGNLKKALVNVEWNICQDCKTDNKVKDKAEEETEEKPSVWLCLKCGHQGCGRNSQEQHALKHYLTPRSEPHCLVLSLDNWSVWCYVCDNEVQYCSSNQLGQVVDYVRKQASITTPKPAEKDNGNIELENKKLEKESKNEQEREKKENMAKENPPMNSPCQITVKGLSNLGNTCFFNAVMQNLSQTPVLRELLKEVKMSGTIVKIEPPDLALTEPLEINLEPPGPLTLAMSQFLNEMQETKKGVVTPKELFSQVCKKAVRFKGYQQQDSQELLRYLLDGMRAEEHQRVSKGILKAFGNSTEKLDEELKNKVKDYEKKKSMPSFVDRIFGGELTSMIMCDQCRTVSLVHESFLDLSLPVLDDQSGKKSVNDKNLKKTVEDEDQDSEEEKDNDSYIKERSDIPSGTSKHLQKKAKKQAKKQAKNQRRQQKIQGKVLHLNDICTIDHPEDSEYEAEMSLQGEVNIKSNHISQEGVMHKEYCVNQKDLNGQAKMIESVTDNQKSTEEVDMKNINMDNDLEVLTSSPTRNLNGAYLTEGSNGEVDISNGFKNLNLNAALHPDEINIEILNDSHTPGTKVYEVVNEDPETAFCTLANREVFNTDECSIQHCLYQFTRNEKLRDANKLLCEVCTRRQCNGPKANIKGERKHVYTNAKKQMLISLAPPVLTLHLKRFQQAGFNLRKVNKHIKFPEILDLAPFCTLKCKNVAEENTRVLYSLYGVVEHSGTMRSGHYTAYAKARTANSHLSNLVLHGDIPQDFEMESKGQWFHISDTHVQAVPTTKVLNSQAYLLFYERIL
In short: as §1

| Compound | log2 ratio of Biotin-Ahx-Ub-VS probe labelling (OTUD6B) | log2 ratio of Biotin-Ahx-Ub-VS probe labelling (OTUD7B) | log2 ratio of Biotin-Ahx-Ub-VS probe labelling (PRPF8) | log2 ratio of Biotin-Ahx-Ub-VS probe labelling (PSMD7) | log2 ratio of Biotin-Ahx-Ub-VS probe labelling (UCHL1) | log2 ratio of Biotin-Ahx-Ub-VS probe labelling (UCHL3) | log2 ratio of Biotin-Ahx-Ub-VS probe labelling (UCHL5) | log2 ratio of Biotin-Ahx-Ub-VS probe labelling (USP10) | log2 ratio of Biotin-Ahx-Ub-VS probe labelling (USP15) | log2 ratio of Biotin-Ahx-Ub-VS probe labelling (USP16) |
| --- | --- | --- | --- | --- | --- | --- | --- | --- | --- | --- |
| Cc1ccc(C(=O)NCCNC(=O)CCl)cc1 | -0.182 | -0.711 | -0.064 | -0.134 | -1.75 (active) | 0.104 | -0.144 | -0.111 | -0.0554 | -0.0901 |
| O=C(CCl)Nc1cc(Cl)ccc1-n1cncn1 | -1.04 (active) | -2.08 (active) | -0.132 | -0.143 | -1.89 (active) | -0.609 | -1.18 (active) | -0.141 | -1.26 (active) | 0.0892 |
| COc1cccc(CN(C)C(=O)CCl)c1 | -0.198 | -0.364 | -0.0045 | -0.109 | -1.22 (active) | 0.229 | -0.0244 | -0.22 | -0.251 | 0.142 |
| NC(=O)C(Cc1ccccc1)NC(=O)CCl (stereo not given) | -0.129 | -0.38 | -0.0593 | -0.0419 | -1.73 (active) | 0.313 | -0.295 | -0.0595 | -0.0229 | 0.0723 |
| O=C(CCl)N1CCC(=C(F)CO)C1 | 0.0579 | 0.0673 | 0.202 | 0.0975 | -1.56 (active) | -0.0974 | 0.0121 | -0.107 | -0.156 | -0.506 |
| COCC[C@@H](NC(=O)CCl)c1ccccc1 | 0.0947 | -0.357 | -0.103 | -0.216 | -1.4 (active) | 0.334 | -0.0927 | 0.0397 | -0.00696 | -0.303 |
| Cc1ccc(CNC(=O)CCl)nc1C.Cl | 0.146 | -0.314 | 0.14 | -0.305 | -1.07 (active) | 0.499 | -0.0227 | -0.0933 | 0.144 | 0.174 |
